Data on five compounds can be found in PubChem BioAssay AID540336 (Broad Institute, 2011).

SMILES strings stand for the structures. Hit rate of the full screen: of about 330,000 compounds, about 520 (0.16%) were called active.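 The calls were made as follows: active = inhibition of at least 50% in every replicate; inconclusive = best replicate reaches 50% inhibition but some replicates fall short; inactive = the rest.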 Only a selection was taken, and actives are over-represented in it overall.

Sequence of Histone acetyltransferase RTT109 (Candida albicans (strain SC5314 / ATCC MYA-2876)) (Q5AAJ8 whole entry, looked up): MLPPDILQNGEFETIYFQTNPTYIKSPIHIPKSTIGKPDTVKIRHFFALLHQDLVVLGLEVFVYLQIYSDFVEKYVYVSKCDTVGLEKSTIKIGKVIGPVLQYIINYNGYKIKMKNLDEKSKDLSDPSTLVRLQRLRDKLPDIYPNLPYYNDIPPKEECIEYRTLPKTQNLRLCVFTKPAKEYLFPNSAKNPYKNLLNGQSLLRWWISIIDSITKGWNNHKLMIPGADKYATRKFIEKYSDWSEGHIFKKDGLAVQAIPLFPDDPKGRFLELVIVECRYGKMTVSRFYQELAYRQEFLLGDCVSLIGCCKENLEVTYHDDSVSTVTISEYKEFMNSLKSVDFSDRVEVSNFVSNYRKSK

This experiment has as its target Histone acetyltransferase RTT109 (Candida albicans (strain SC5314 / ATCC MYA-2876)) (UniProt Q5AAJ8). The experiment in a line: inhibitors of C. albicans Rtt109/Vps75 HAT, primary screen, biochemical, ThioGlo CoA-SH fluorescence, plate reader (AID 540336). The conditions noted are these: purified Rtt109/Vps75, ThioGlo CoA-SH fluorescence, 4 h; at 34.9 µM; stronger effect = higher value.
For `CCCCCCCCCCCCn1ccc(=N)cc1`, the inhibition is 64.2% (active).

Take `CCC(C)(O)C(=O)OC1C(=O)OC2CC3C(C)=CC(=O)C(O)C3(C)C3C4(O)OCC23C1C(C)C4O` (stereo not given): the inhibition was 11.1% (inactive).

As to `O=C(c1ccccc1)C(O)(CN1CCCCC1)c1ccccc1` (stereo not given), the inhibition was -0.455% (inactive).

Turning to `COC1C(O)C(C)OC(OC2CCC3(C=O)C(CCC4C3CCC3(C)C(C5=CC(=O)OC5)CCC43O)C2)C1O` (stereo not given), the inhibition is 9.01% (inactive).

With `CC(=O)OC1C2(CC3N4C(=O)C5(CO)SSC4(CC31O)C(=O)N5C)OC(C)C(C)(C)C2=O` (stereo not given), the inhibition is -1.66% (inactive).

By inhibition is commonly meant the drop in the measured response relative to a control, in per cent.
